According to PubChem BioAssay (NCI):
About 83,000 compounds went through this panel and 20% of them were active in at least one assay; those are over-represented in the sample as a whole.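 For each line, cells grew in 96-well plates with the test compound present at a single concentration for 48 hours.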 Values without a mark were called inactive. Activity calls are given as the source filed them. Rule for the calls: active = growth percent below 10; inactive = the rest.

system: OVCAR-5 ovarian; experiment: NCI-60 one-dose screen, 48 h (100 = growth as untreated, 0 = no growth, -100 = all killed); conditions: 10 µM unless noted

SMILES	growth
CCc1ccc(C(=Nc2ccc(N(C)C(=O)CN3CCN(C)CC3)cc2)c2c(O)[nH]c3ccc(C(=O)OC)cc23)cc1	-58.1% (active)
Cc1ccc(C(C)C)c(OCc2ccc(C(=O)N/N=C/c3cccc(O)c3O)cc2)c1	70.3%
C/C(=N\Nc1ccc(Cl)cn1)c1ccc2ccccc2n1	29.9%
CCOC(=O)c1ccc2n1CCCc1cnc(NC(C)=O)nc1-2	94.1%
COC(=O)c1ccc2[nH]c(O)c(C(=Nc3ccc(N(C)C(=O)CN4CCN(C)CC4)cc3)c3ccc(C)cc3)c2c1	29.7%

system: OVCAR-4 ovarian; experiment: as above; conditions: 10 µM unless noted

SMILES	growth [%]
Brc1ccc(-c2nc3ccccc3s2)cc1	93.5
c1cc[c]([Bi]([c]2ccccc2)[c]2ccccc2)cc1	89.3
O=C1/C(=N\c2cc(=O)[nH]n2S(=O)(=O)c2ccccc2)Nc2ccccc21	98.4
COc1ccc(/C=C/C(=O)/C=C/c2cc3ccccc3[nH]c2=O)cc1	74.5
C/C=C/C/C=C/[C@H](C)C[C@H](O)[C@@H]1C[C@@H]2O[C@H]2/C=C/[C@@H]2OC(C)(C)O[C@H]2/C=C/C[C@H](C)CC(=O)O1	23.3
COC1(OC)N=C(N)C2(C#N)C3(C(=O)Nc4ccccc43)C12C#N (configuration not stated)	60
C/C=C/C/C=C/[C@H](C)C[C@H](O)[C@@H]1C[C@@H]2O[C@H]2/C=C/[C@H](O)[C@@H](O)/C=C/C[C@H](C)CC(=O)O1	88.9
COc1cc(-c2nc3c(c(C)nc4c3nnn4-c3ccccc3)c(=O)o2)cc(OC)c1OC	114
CCC(C)C1NC(=O)C(CC(C)C)NC(=O)C(C)NC(=O)C(C(C)C)NC(=O)C(CCCCN)NC(=O)C(CC(C)C)NC(=O)C(C(C)C)NC(=O)[C@H](C)NC(=O)C(C(C)CC)NC(=O)C(CCCN=C(N)N)NC(=O)C(CCCCN)NC(=O)C(CCCN=C(N)N)NC(=O)C(CCCCN)NC(=O)C([C@H](C)CC)NC(=O)C(CCCCN)NC1=O (some centres not stated)	18.4
COc1ccc(-c2nc(SCC(C)C)nc(Nc3ccc(C(=O)O)cc3)c2C#N)cc1	87.1
O=S(=O)(O)CCI	105
Nc1nc2c(c3cnccc13)C(c1cccc(Cl)c1)Cc1cnccc1-2 (configuration not stated)	32.1
Oc1ccccc1\C=N/N=C/C=C/c1ccccc1	97.7
COC(=O)c1ccc2[nH]c(O)c(C(=Nc3ccc(N(C)C(=O)CN4CCN(C)CC4)cc3)c3ccc(N)cc3)c2c1	73.7
CC(C)OC(=O)c1ccc2n1CCCc1cnc(Nc3ccccc3)nc1-2	61.4
CC(=O)Nc1ccc(C(=O)/C=C/c2ccc(N(C)C)cc2)cc1	109

SMILES	growth [%]
CCOC(=O)C1=C(c2ccccc2)NC(=O)NC1CN1C(=O)c2ccccc2C1=O (configuration not stated)	107
CC/C(=N\Nc1nc2ccccc2n1C)c1ccccn1	11.5
CCCCCCC(C)N(CC(C)(C)O)C(=O)c1ccc([N+](=O)[O-])cc1 (configuration not stated)	108
O=C1C(=O)c2ccccc2C(O)=C1CCCc1ccc(Oc2ccccc2)cc1	59.6
C=C[C@]1(C)C=C2C(=O)[C@@]3(O)OC[C@@]4(CCCC(C)(C)C43O)C2(O)C(O)C1 (some centres not stated)	24.4
COc1ccc(/C=C2\CCCC3=C2N=C2SC=NN2C3c2ccc(OC)c(OC)c2)cc1OC (configuration not stated)	49.1
CC(C)(C)c1ccc(OCCOC(=O)CBr)cc1	98.8
c1cc(C2CCCCC2)ccc1OCCCCCCN1CCNCC1	41.6
CCOC(=O)c1c2c(cn1Cc1ccccc1)-c1oncc1CC2	104
C/C(=N\Nc1cccc(Cl)n1)c1ccccn1	10.5
CC(=O)c1ccc2c(c1)c1ccccc1n2C	115
CCCCN(CCCC)CCCNc1c2c(nc3ccc(Cl)cc13)CCCC2	84.7
COc1ccc(Cn2cc3c(c2)-c2oncc2CC3)cc1OC	43.4
C/C(=N\Nc1ccc(Cl)cn1)c1ccccn1	28.7
NC(=O)c1c(Nc2ccccc2)nn2cc(-c3nc4ccccc4s3)c(N)nc12	97.1
COC(=O)c1ccc2[nH]c(O)c(C(=Nc3ccc(N(C)C(=O)CN4CCN(C)CC4)cc3)c3cccc(OC)c3)c2c1	25.4
